Measured values as given in PubChem BioAssay AID1159580 (chemical genetic matrix, 2015).
Screen size: about 5,500 compounds; about 2,000 (36%) were called active. Roughly 18% stayed inconclusive and do not appear here. Cut-off read from the data, not from the text of the source: active = normalized growth mostly below about 0.91 (no sharp cut-off); inconclusive = no clear call, values can overlap the other calls; inactive = mostly above about 0.92. The list shows a part of the results.

Experiment: chemical genetic growth profiling, strain panel (AID 1159580);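 note: tested at 20 µM; growth read once vehicle control cultures reached saturation at 30 °C; 1 = growth at the plate median or of vehicle wells; lower values mean less growth of the strain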
Details: growth OD

Measured: normalized growth

COc1ccc2c(c1OC)C(=O)OC2[C@H]1c2c(cc3c(c2OC)OCO3)CCN1C (stereo partly drawn)
inactive: S. cerevisiae deletion strains, locus YJR043C, strain POL32, hits give low values 0.986 | S. cerevisiae deletion strains, locus YJR066W, strain TOR1, hits give low values 0.973 | S. cerevisiae deletion strains, locus YKL009W, strain mrt4, hits give low values 0.972 | S. cerevisiae deletion strains, locus YKL068W, hits give low values 0.99 | S. cerevisiae deletion strains, locus YKL085W, strain MDH1 (second series), hits give low values 0.991 | S. cerevisiae deletion strains, locus YKL085W, strain MDH1, hits give low values 0.991 | S. cerevisiae deletion strains, locus YKL160W, strain elf1, hits give low values 1.01 | S. cerevisiae deletion strains, locus YKL190W, strain CNB1, hits give low values 0.995 | S. cerevisiae deletion strains, locus YKR001C, strain vps1, hits give low values 0.985 | S. cerevisiae deletion strains, locus YKR026C, strain gcn3, hits give low values 1 | S. cerevisiae deletion strains, locus YKR091W, strain srl3, hits give low values 1.01 | S. cerevisiae deletion strains, locus YLL001W, strain dnm1, hits give low values 0.973 | S. cerevisiae deletion strains, locus YLL026W, hits give low values 1.01 | S. cerevisiae deletion strains, locus YLL041C, strain sdh2, hits give low values 0.995 | S. cerevisiae deletion strains, locus YLR027C, strain aat2, hits give low values 1.02 | S. cerevisiae deletion strains, locus YLR039C, strain RIC1, hits give low values 0.997 | S. cerevisiae deletion strains, locus YLR058C, strain SHM2, hits give low values 1.01 | S. cerevisiae deletion strains, locus YLR102C, strain apc9, hits give low values 0.994 | S. cerevisiae deletion strains, locus YLR113W, strain HOG1, hits give low values 0.966 | S. cerevisiae deletion strains, locus YLR221C, strain rsa3, hits give low values 1 | S. cerevisiae deletion strains, locus YLR258W, strain gsy2, hits give low values 1.02 | S. cerevisiae deletion strains, locus YLR262C, strain YPT6 (second series), hits give low values 1.03 | S. cerevisiae deletion strains, locus YLR262C, strain YPT6, hits give low values 1 | S. cerevisiae deletion strains, locus YLR268W, strain sec22, hits give low values 0.948 | S. cerevisiae deletion strains, locus YLR320W, strain mms22, hits give low values 0.975 | S. cerevisiae deletion strains, locus YLR330W, strain CHS5, hits give low values 0.991 | S. cerevisiae deletion strains, locus YLR342W, strain FKS1 (second series), hits give low values 1.01 | S. cerevisiae deletion strains, locus YLR342W, strain FKS1, hits give low values 1.01 | S. cerevisiae deletion strains, locus YLR357W, strain rsc2, hits give low values 0.997 | S. cerevisiae deletion strains, locus YLR370C, strain arc18, hits give low values 1.02 | S. cerevisiae deletion strains, locus YLR371W, strain rom2, hits give low values 0.98 | S. cerevisiae deletion strains, locus YLR384C, strain iki3, hits give low values 1 | S. cerevisiae deletion strains, locus YLR418C, strain cdc73, hits give low values 0.984 | S. cerevisiae deletion strains, locus YML016C, strain PPZ1, hits give low values 1 | S. cerevisiae deletion strains, locus YML032C, strain rad52, hits give low values 0.99 | S. cerevisiae deletion strains, locus YML120C, strain ndi1, hits give low values 1.02 | S. cerevisiae deletion strains, locus YML124C, strain tub3, hits give low values 0.989 | S. cerevisiae deletion strains, locus YMR058W, strain fet3, hits give low values 1.01 | S. cerevisiae deletion strains, locus YMR078C, strain ctf18, hits give low values 0.993 | S. cerevisiae deletion strains, locus YMR125W, strain sto1, hits give low values 1.01 | S. cerevisiae deletion strains, locus YMR129W, hits give low values 1.01 | S. cerevisiae deletion strains, locus YMR205C, strain PFK2, hits give low values 0.981 | S. cerevisiae deletion strains, locus YMR223W, strain ubp8, hits give low values 1.01 | S. cerevisiae deletion strains, locus YMR231W, strain pep5, hits give low values 1.01 | S. cerevisiae deletion strains, locus YMR307W, strain GAS1, hits give low values 1 | S. cerevisiae deletion strains, locus YNL067W, strain RPL9B, hits give low values 0.993 | S. cerevisiae deletion strains, locus YNL071W, strain lat1, hits give low values 1.02 | S. cerevisiae deletion strains, locus YNL153C, strain GIM3, hits give low values 1.01 | S. cerevisiae deletion strains, locus YNL183C, strain NPR1, hits give low values 0.951 | S. cerevisiae deletion strains, locus YNL209W, strain ssb2, hits give low values 1 | S. cerevisiae deletion strains, locus YNL233W, strain BNI4, hits give low values 0.999 | S. cerevisiae deletion strains, locus YNL248C, strain rpa49, hits give low values 0.984 | S. cerevisiae deletion strains, locus YNL250W, strain rad50, hits give low values 0.985 | S. cerevisiae deletion strains, locus YNL271C, strain bni1, hits give low values 0.984 | S. cerevisiae deletion strains, locus YNL298W, strain CLA4, hits give low values 0.992 | S. cerevisiae deletion strains, locus YNL307C, strain MCK1, hits give low values 0.987 | S. cerevisiae deletion strains, locus YNL322C, strain KRE1 (second series), hits give low values 1.02 | S. cerevisiae deletion strains, locus YNR049C, strain mso1, hits give low values 1.01 | S. cerevisiae deletion strains, locus YNR052C, strain pop2, hits give low values 0.978 | S. cerevisiae deletion strains, locus YOL006C, strain TOP1, hits give low values 1.07 | S. cerevisiae deletion strains, locus YOL012C, strain htz1 0.809 | S. cerevisiae deletion strains, locus YOL147C, strain pex11, hits give low values 0.987 | S. cerevisiae deletion strains, locus YOR001W, strain rrp6, hits give low values 1.02 | S. cerevisiae deletion strains, locus YOR061W, strain CKA2, hits give low values 1.01 | S. cerevisiae deletion strains, locus YOR069W, strain VPS5, hits give low values 1 | S. cerevisiae deletion strains, locus YOR070C, strain gyp1, hits give low values 0.996 | S. cerevisiae deletion strains, locus YOR080W, strain dia2, hits give low values 1.04 | S. cerevisiae deletion strains, locus YOR083W, strain WHI5, hits give low values 0.953 | S. cerevisiae deletion strains, locus YOR106W, strain vam3, hits give low values 1.02 | S. cerevisiae deletion strains, locus YOR136W, strain idh2, hits give low values 0.995 | S. cerevisiae deletion strains, locus YOR144C, strain elg1, hits give low values 1 | S. cerevisiae deletion strains, locus YOR184W, strain ser1, hits give low values 0.976 | S. cerevisiae deletion strains, locus YOR231W, strain MKK1, hits give low values 0.985 | S. cerevisiae deletion strains, locus YOR265W, strain rbl2, hits give low values 1.02 | S. cerevisiae deletion strains, locus YOR270C, strain vph1, hits give low values 1.04 | S. cerevisiae deletion strains, locus YOR290C, strain snf2, hits give low values 1.02 | S. cerevisiae deletion strains, locus YOR316C, strain cot1, hits give low values 0.989 | S. cerevisiae deletion strains, locus YPL051W, strain arl3, hits give low values 1.02 | S. cerevisiae deletion strains, locus YPL078C, strain atp4, hits give low values 1 | S. cerevisiae deletion strains, locus YPL106C, strain sse1, hits give low values 1.07 | S. cerevisiae deletion strains, locus YPL240C, strain hsp82, hits give low values 1.01 | S. cerevisiae deletion strains, locus YPL256C, strain CLN2, hits give low values 0.984 | S. cerevisiae deletion strains, locus YPR119W, strain clb2, hits give low values 0.995 | S. cerevisiae deletion strains, locus YPR141C, strain kar3, hits give low values 0.993 | S. cerevisiae deletion strains, locus YPR163C, strain tif3, hits give low values 0.984 | S. cerevisiae deletion strains, locus YPR167C, strain met16, hits give low values 0.986 | S. cerevisiae deletion strains, strain wtn01, hits give low values 0.967 | S. cerevisiae strains, strain wild type, hits give low values 1.01
